For 37 compounds, Potency results are on record in PubChem BioAssay (Tox21).

Values joined by “and” are separate entries in the source; they are usually repeats but may differ in a detail not shown here. Equal entries are not always repeated. Results filed as inconclusive are left out. Where a call stands in place of a potency, no number is given. Some compounds were tested as several samples or in several runs, with calls that do not always agree. Active and inactive are the calls of the source. Calls come from the whole dose curve; as a rule, active = well fitted cell-killing curve with a large enough effect in the repeat runs; inconclusive = weak or mixed curves, or effect the other way; inactive = no such curve, though single readings can be large or run the other way.
Potency is the fitted concentration of half-maximal effect.

The assay can be described thus: qHTS assay for identifying genotoxic compounds that show differential cytotoxicity against isogenic chicken DT40 cell lines with known DNA damage response pathways - Rev3 mutant cell line (AID 743014). Note: nearly all actives have a fitted effect of over 55% in size. The settings on record: chicken DT40 Rev3-/- viability, CellTiter-Glo, 40 h; series mostly up to 68.4 µM. Background: qHTS replaces the single test concentration by a dilution series.
With `C=N[C@@H](C(=O)N[C@@H]1C(=O)N2[C@@H]1SC(C)(C)[C@@H]2C(=O)O)c1ccccc1`, the Potency result is “inactive”.

As to `O=C(O)/C=C/C(=O)Nc1ccc(S(=O)(=O)Nc2nccs2)cc1`, the Potency entry is “inactive”.

For `O=c1[nH]c(=O)n([C@H]2C[C@H](O)[C@@H](CO)O2)cc1/C=C/Br`, the Potency result was “inactive”.

Consider `C[C@H](O)CN(C)C`, for which the Potency entry was “inactive”.

Regarding `O=C1CC[C@@H](C(=O)N[C@H]2C[C@@H]2c2ccccc2)N1`, the Potency entry is “inactive”.

Regarding `CC(C)C[C@H](NC(=O)[C@@H](COC(C)(C)C)NC(=O)[C@H](Cc1ccc(O)cc1)NC(=O)[C@H](CO)NC(=O)[C@H](Cc1c[nH]c2ccccc12)NC(=O)[C@H](Cc1cnc[nH]1)NC(=O)[C@@H]1CCC(=O)N1)C(=O)N[C@@H](CCCN=C(N)N)C(=O)N1CCC[C@H]1C(=O)NNC(N)=O`, the Potency entry is “inactive”.

Turning to `NC[C@H]1O[C@H](O[C@H]2[C@H](O)[C@@H](O[C@H]3O[C@H](CO)[C@@H](O)[C@H](N)[C@H]3O)[C@H](N)C[C@@H]2N)[C@H](N)C[C@@H]1O`, the Potency entry is “inactive”.

In the case of `FC(F)(F)COCC(F)(F)F`, the Potency result is “inactive”.

For the compound `NCC[C@H](O)C(=O)N[C@@H]1C[C@H](N)[C@@H](O[C@H]2O[C@H](CN)CC[C@H]2N)[C@H](O)[C@H]1O[C@H]1O[C@H](CO)[C@@H](O)[C@H](N)[C@H]1O`, the Potency entry was “inactive”.

For the compound `CC(C)Cc1ccc([C@H](C)C(=O)O)cc1`, the Potency result is “inactive”.

As to `O=P(O)(O)C(O)(Cn1ccnc1)P(=O)(O)O`, the Potency entry is “inactive”.

In the case of `NCC(O)CC(=O)O` (configuration not stated), the Potency entry was “inactive”.

Regarding `CNCC(=O)N[C@@H](CCCN=C(N)N)C(=O)N[C@H](C(=O)N[C@@H](Cc1ccc(O)cc1)C(=O)N[C@H](C(=O)N[C@@H](Cc1cnc[nH]1)C(=O)N1CCC[C@H]1C(=O)N[C@@H](C)C(=O)O)C(C)C)C(C)C`, the Potency entry was “inactive”.

`CCC(NC(C)C)C(O)c1ccc(O)c(O)c1` (configuration not stated): the Potency entry is “inactive”.

On to `CCCOC(=O)c1ccc(O)cc1`, for which the Potency result is “inactive and 68.6 µM (active)”.

For `CC12CCC(C[N+](C)(CCC[N+](C)(C)C)C1)C2(C)C` (configuration not stated), the Potency result is “inactive”.

As for `COc1ccc(/C=N/NC(=O)c2ccncc2)c(C(=O)O)c1OC`, the Potency entry was “inactive”.

For `O=C1[O][Bi][O]c2ccccc21`, the Potency entry is “inactive”.

Turning to `CC(=NCc1ccccc1)c1ccccc1O`, the Potency result is “inactive”.

In the case of `C[C@H](NCCc1ccc(O)cc1)[C@H](O)c1ccc(O)cc1`, the Potency result is “inactive”.

For the compound `CCCC(CCC)C(=O)OC1C[C@H]2CC[C@@H](C1)[N+]2(C)C` (some centres not stated), the Potency result was “inactive and 13.3 µM (active)”.

With `CC(C)(S)C(=O)N[C@@H](CS)C(=O)O`, the Potency result is “inactive”.

Consider `NC(=O)[C@H]1O[C@@H](O)[C@H](O)[C@@H](O)[C@@H]1O`, for which the Potency result was “inactive”.

`CCCCCCCCCCCCCC(=O)OCC(COP(=O)([O-])OCC[N+](C)(C)C)OC(=O)CCCCCCCCCCCCC` (configuration not stated): the Potency result was “inactive”.

Regarding `CCN(CC)C(=O)c1cccnc1`, the Potency result is “inactive”.

In the case of `CC(C)(COP(=O)(O)OP(=O)(O)OC[C@H]1O[C@@H](n2cnc3c(N)ncnc32)[C@H](O)[C@@H]1OP(=O)(O)O)C(O)C(=O)NCCC(=O)NCCS` (some centres not stated), the Potency result is “inactive”.

Regarding `NC(=S)NS(=O)(=O)c1ccc(N)cc1`, the Potency entry was “inactive”.

Turning to `c1ccc2cc3c4ccccc4c4ccccc4c3cc2c1`, the Potency result is “inactive”.

Regarding `C[S+](CC[C@H](N)C(=O)O)C[C@H]1O[C@@H](n2cnc3c(N)ncnc32)[C@H](O)[C@@H]1O` (some centres not stated), the Potency result was “inactive”.

As to `CC(C)(C)C(=O)OCC(=O)[C@H]1CC[C@H]2[C@@H]3CCC4=CC(=O)CC[C@]4(C)[C@H]3CC[C@]12C`, the Potency entry is “inactive”.

With `CC(=O)Nc1ccc(OC(C)=O)cc1`, the Potency result was “inactive”.

In the case of `C=CC(N)CCC(=O)O` (configuration not stated), the Potency entry was “inactive”.

`Cc1c(N)nc([C@H](CC(N)=O)NC[C@H](N)C(N)=O)nc1C(=O)N[C@H](C(=O)N[C@H](C)[C@@H](O)[C@H](C)C(=O)N[C@H](C(=O)NCCc1nc(-c2nc(C(=O)NCCCCN=C(N)N)cs2)cs1)[C@@H](C)O)[C@@H](O[C@@H]1O[C@@H](CO)[C@@H](O)[C@H](O)[C@@H]1O[C@H]1O[C@H](CO)[C@@H](O)[C@H](OC(N)=O)[C@@H]1O)c1cnc[nH]1`: the Potency was 1.33 µM (active).

Take `CCOC(=O)COc1ccc2c(=O)cc(-c3ccccc3)oc2c1`: the Potency entry was “inactive”.

With `CO/N=C(\C(=O)N[C@@H]1C(=O)N2C(C(=O)[O-])=C(C[n+]3ccc(N)n3CCO)CS[C@H]12)c1csc(N)n1`, the Potency result is “inactive”.

Take `NC(=O)CC[C@@H]1NC(=O)[C@H](Cc2ccccc2)NC(=O)[C@H](Cc2ccc(O)cc2)NC(=O)[C@@H](N)CSSC[C@@H](C(=O)N2CCC[C@H]2C(=O)N[C@@H](CCCN=C(N)N)C(=O)NCC(N)=O)NC(=O)[C@H](CC(N)=O)NC1=O`: the Potency entry was “inactive”.

Regarding `Cc1onc(-c2c(F)cccc2Cl)c1C(=O)N[C@@H]1C(=O)N2[C@@H]1SC(C)(C)[C@@H]2C(=O)O`, the Potency result was “inactive”.
